# In the library only some 4.8% were active in any assay of this set; here they are far more common.
# tim23-1 inh – tim23-1 yeast growth inhibition | S. cerevisiae tim23-1 growth, BacTiter-Glo luminescence, 24 h | inhibition, % at 20 µM | hit rate 1.3% among 330,000 | AID 463212;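 active = growth inhibition of the mutant yeast at or above 50%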;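 also: temperature-sensitive mutant grown at 25 °C; plate controls were DMSO-treated mutant yeast for no effect and medium wells lacking yeast for full effect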
# SKKanGAS inh – SKKanGAS growth inhibition; S. pyogenes SKKanGAS, kanamycin growth, BacTiter-Glo, 6 h; hit rate 1.3% among 300,000; inhibition, % at 7.5 µM; AID 1662;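 active = mean replicate score, as percent of positive control median, at least 50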;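 also: strain carries kanamycin resistance gene driven by streptokinase promoter and grows in 40 µg/ml kanamycin; loss of luminescence reflects streptokinase promoter inhibition or plain growth inhibition; 0% = median of DMSO wells and 100% = positive control at its reference dose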
# NALP1 inh – inhibitors of NALP1 inflammasome in yeast; S. cerevisiae NALP1/ASC/caspase-1 growth, X-gal OD620, 72 h; inhibition, % at 10 µM; hit rate 0.61% among 280,000; in the data active = inhibition mostly above about 24%, no sharp cut-off; inactive = mostly below about 32%
# TIM10 inh – inhibits growth of TIM10 yeast strain. S. cerevisiae TIM10 strain growth, BacTiter-Glo luminescence, 24 h. inhibition, % at 10 µM. hit rate 1.4% among 330,000;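 active = inhibition of 40% or more at the single tested concentration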;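 also: wild-type TIM10 isogenic control strain grown at permissive 25 °C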
# tim10-1 inh – tim10-1 yeast growth inhibition; S. cerevisiae tim10-1 ts strain growth, BacTiter-Glo, 24 h; inhibition, % at 20 µM; hit rate 2.2% among 330,000; AID 463190;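 active = inhibition of at least 40%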;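 also: mutant grown at 25 °C; 0% = DMSO wells with yeast and 100% = wells holding no yeast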
# PfHsp90 set2 – inhibits growth of yeast expressing Plasmodium falciparum Hsp90. inhibition, % at 9.4 µM. hit rate 0.32% among 310,000. S. cerevisiae expressing PfHsp90, BacTiter-Glo ATP, 48 h; yeast lacking PDR1 and PDR3 efflux regulators;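 active = every replicate shows inhibition above about 80%, whatever the replicate mean, limit read from the data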;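 also: 0% = DMSO neutral controls and 100% = 20 µM radicicol positive controls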
# tim10 confirm – TIM10 yeast growth inhibition, confirmed | shares compounds with TIM10 inh | hit rate 63% among 4,600 | inhibition, % at 10 µM | AID 463215 | S. cerevisiae tim10 strain growth, BacTiter-Glo luminescence, 24 h;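 active = inhibition of yeast growth at or above a set limit in either of two replicates at 10 µM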;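 also: this counterscreen used the strain with wild-type TIM10; 0% = yeast with DMSO and 100% = medium wells lacking yeast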
# tim23-1 conf – confirmation of tim23-1 mutant yeast growth inhibitors; AID 463218; inhibition, % at 20 µM; hit rate 83% among 4,400; shares compounds with tim23-1 inh; S. cerevisiae tim23-1 growth, BacTiter-Glo luminescence, 24 h;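 active = inhibition above about 39% in either of two replicate wells at 20 µM, limit read from the data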;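 also: temperature-sensitive tim23-1 mutant grown at 25 °C; 0% = DMSO wells with yeast and 100% = medium wells without yeast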
# * marks the source's active call; other numbers are inactive results; nt = no result shown.
SMILES,tim23-1 inh,SKKanGAS inh,NALP1 inh,TIM10 inh,tim10-1 inh,PfHsp90 set2,tim10 confirm,tim23-1 conf
On1c(-c2ccc(Cl)cc2)nc2ccccc21,6,5,10,0,-21,12,nt,nt
O=C(c1ccccn1)N1CCN(c2cccc(C(F)(F)F)c2)CC1,4,-12,-6,7,10,9,nt,nt
CC(C)(C)c1ccc(C(=O)N/N=C/c2cccc(Cl)c2)cc1,66*,1,27,63*,37,3,52*,77*
Nc1nonc1-c1nc2ccccc2n1CC(=O)O,6,3,12,14,19,6,nt,nt
O=C(COC(=O)CNC(=O)c1ccccc1F)Nc1nnc(-c2ccccc2)o1,0,28,nt,-3,2,7,nt,nt
Nc1ccc(-c2nc(-c3ccccc3)nc3ccccc23)cc1,67*,0,10,56*,37,-2,54*,57*
Cc1ccc(-c2csc3nc[nH]c(=S)c23)cc1,50,34,7,7,24,-28,nt,nt
Clc1ccc(-c2nnc(NCc3ccccc3)c3ccccc23)cc1,68*,12,26,54*,32,3,57*,71*
C1CCN(c2nc3nonc3nc2N2CCCC2)C1,-4,-8,-5,3,9,nt,nt,nt
Cc1cccc(N2CCN(S(=O)(=O)c3ccc4c(c3)NC(=O)CS4)CC2)c1C,63*,16,16,40*,39,-50,36*,28
COc1ccc(S(=O)(=O)N2CCCC2C(=O)n2nc(C)cc2C)cc1 (stereo unspecified),22,1,-12,25,29,2,nt,nt
O=C(CSc1ncccn1)N1CCC(Cc2ccccc2)CC1,18,-10,4,5,14,nt,nt,nt
CSc1cccc(NC(=O)/C=C/c2ccccc2)c1,44,-6,12,40,30,12,16,nt
N#CC(C(=O)c1ccccc1Cl)=C1SCCCS1,69*,-8,-33,42*,31,-11,40*,52*
Cc1c(N=C/C=C/c2ccccc2)c(=O)n(-c2ccccc2)n1C,-2,0,-5,-6,15,-5,nt,nt
C[C@@]12CCC[C@H](O1)[C@@H]([C@H](O)c1ccccc1)O2,-13,nt,nt,-5,6,12,nt,nt
CCn1c(CSCc2ccc(Cl)cc2)n[nH]c1=S,31,-3,-2,8,15,-7,nt,nt
O=c1c2c3c(sc2ncn1/N=C/c1ccc(Br)o1)CCCC3,51*,-4,-3,44*,37,-15,46*,54*
CCOC(=O)c1sc(NC(=O)c2ccccc2)cc1C,64*,-2,7,50*,6,31,32*,72*
Cc1ccc(/C=C(\C#N)C(=O)N2CCCC2)c(C)c1,52*,2,7,45*,38,-15,39*,50*
Cc1ccc(/C=N/NC(=O)c2c(-c3ccccc3)noc2C)c(O)c1,57*,2,2,43*,36,nt,25,42*
O=C(Nc1cccc(Cl)c1)N1CCc2ccccc2C1,65*,0,2,64*,38,-4,62*,84*
O=[N+]([O-])/C=C/c1c(OCc2ccccc2)ccc2ccccc12,61*,70*,1,73*,34,1,6,47*
NNC(=O)c1cc2cc(OC(F)(F)F)ccc2[nH]1,58*,16,-1,50*,29,25,40*,50*
Oc1ccccc1N=Nc1nc(-c2ccccc2)c(-c2ccccc2)[nH]1,53*,114*,-7,56*,26,106*,57*,62*
SMILES,tim23-1 inh,SKKanGAS inh,NALP1 inh,TIM10 inh,tim10-1 inh,PfHsp90 set2,tim10 confirm,tim23-1 conf
Oc1ccc(Nc2nc(-c3ccccc3O)nc3ccccc23)cc1,75*,20,-5,47*,26,-5,62*,-20
N#CC1(c2nc3ccccc3[nH]2)CC1c1ccc2c(c1)OCO2 (stereo unspecified),56*,-2,0,56*,33,nt,32*,72*
CCOc1ccc(C2=NNC(c3cccs3)=Nc3ccc(OC)cc32)cc1,64*,12,-13,55*,30,-8,43*,70*
O=C1OC2(c3ccccc3)C3CCCC2C13,2,-4,-6,-9,2,-15,nt,nt
Brc1ccc2ncnc(Nc3cccc4ccccc34)c2c1,73*,2,23,41*,28,-43,29,47*
Cc1cc(O)c(C(C[N+](=O)[O-])c2ccc(Cl)cc2)c(=O)o1 (stereo unspecified),18,2,14,14,15,10,nt,nt
CCOC(=O)c1ccc(NC(=O)c2cc3ccccc3o2)cc1,17,3,10,19,4,-1,nt,nt
CCCOc1ccc(CSc2nc3ccccc3[nH]2)cc1,64*,7,7,47*,23,nt,36*,49*
CCN(C[C@H]1N[C@@](CC)(C(=O)OC)[C@H]2C(=O)N(Cc3ccccc3)C(=O)[C@@H]12)S(=O)(=O)c1ccc(C(C)(C)C)cc1,15,nt,nt,19,16,1,nt,nt
Cc1ccc(-c2cc(O)cc3sc(=O)oc23)cc1C,71*,1,-9,53*,23,-50,68*,7
O=C(Nc1ccc2nc3n(c(=O)c2c1)CCCCC3)c1ccccn1,55*,-8,20,46*,35,4,36*,68*
COc1cc(SC)ccc1C(=O)Nc1ccc(Br)cn1,0,-20,10,-9,7,-9,nt,nt
COc1ccc(/C=c2\sc3nc(-c4ccccc4OC)nn3c2=O)c(OC)c1,0,18,36,-20,18,-36,nt,nt
O=C(CCCn1c(=O)[nH]c2cc(Cl)ccc2c1=O)NCCCN1CCN(c2ccc(F)cc2)CC1,15,1,18,6,14,18,nt,nt
Cc1ccc(NC(=O)COC(=O)C2CC2)cc1Cl,18,nt,nt,1,17,-10,nt,nt
N#C/C(=C/c1cccc(O)c1)C(=O)NCc1ccc(Cl)cc1,77*,4,23,71*,37,-22,77*,75*
CN1CCc2cc3c(c4c2[C@H]1[C@H](O)c1ccccc1-4)OCO3,58*,4,-7,53*,36,-14,68*,63*
CCn1nc(C)cc1C(=O)Sc1cccc(Cl)c1,-29,4,nt,-7,-12,-19,nt,nt
Cc1ccc(-c2nc3ccccc3[nH]2)s1,51*,13,18,40*,0,26,26,71*
